Hits are enriched below; roughly 1.6% of the tested compounds scored in any of these assays.
KCNQ2 inh – rat KCNQ2 potassium channel inhibitors, primary screen, cell-based, CHO-K1, FluxOR thallium flux, B-score; 20 min; hits give low values; Potassium voltage-gated channel subfamily KQT member 2 (Rattus norvegicus), O88943; AID 2156, 2009; actives 1.1% (n = 310,000); B-score at 10 µM;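 active = fluorescence ratio B-score at most minus 3 library SDs, with starting brightness B-score within 2 library SDs, cut at about -5.5 in these data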
Target sequence (O88943 whole entry, looked up): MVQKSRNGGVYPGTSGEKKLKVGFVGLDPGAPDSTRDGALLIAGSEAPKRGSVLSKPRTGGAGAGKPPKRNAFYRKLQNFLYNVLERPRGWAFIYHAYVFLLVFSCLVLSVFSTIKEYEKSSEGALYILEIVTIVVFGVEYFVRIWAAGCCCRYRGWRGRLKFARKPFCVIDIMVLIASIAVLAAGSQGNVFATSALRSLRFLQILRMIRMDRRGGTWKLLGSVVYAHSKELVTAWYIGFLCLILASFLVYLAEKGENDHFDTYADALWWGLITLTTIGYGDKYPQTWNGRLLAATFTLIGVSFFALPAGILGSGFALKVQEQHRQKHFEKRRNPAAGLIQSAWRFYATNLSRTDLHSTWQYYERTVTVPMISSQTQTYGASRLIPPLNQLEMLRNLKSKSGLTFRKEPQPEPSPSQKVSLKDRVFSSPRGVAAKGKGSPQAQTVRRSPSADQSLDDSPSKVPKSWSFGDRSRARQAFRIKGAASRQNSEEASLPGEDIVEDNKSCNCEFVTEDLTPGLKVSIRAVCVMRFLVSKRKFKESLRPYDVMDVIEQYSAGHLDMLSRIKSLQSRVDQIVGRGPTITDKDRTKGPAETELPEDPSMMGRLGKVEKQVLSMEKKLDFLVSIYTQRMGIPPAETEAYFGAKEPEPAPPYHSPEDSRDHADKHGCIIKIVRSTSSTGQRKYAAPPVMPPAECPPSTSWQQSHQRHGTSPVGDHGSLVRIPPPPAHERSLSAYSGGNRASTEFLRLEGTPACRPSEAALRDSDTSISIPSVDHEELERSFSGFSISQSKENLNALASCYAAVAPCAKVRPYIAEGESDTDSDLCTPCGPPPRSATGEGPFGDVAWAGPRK
KCNQ2 enhance – potentiators of rat KCNQ2 potassium channel. Potassium voltage-gated channel subfamily KQT member 2 (Rattus norvegicus), O88943. CHO-K1 KCNQ2, FluxOR thallium flux fluorescence; hits give high values. B-score at 10 µM. actives 0.54% (n = 310,000). AID 2239, 2010;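 active = fluorescence ratio B-score at least 3 SD of library B-scores, with initial fluorescence B-score within 3 of them, cut at about 5.3 in these data; same plate scores as AID 2156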;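 also: B-score of peak minus minimum over baseline fluorescence ratio after K+ and Tl+ stimulus; positive B-score means potentiation of KCNQ2 with more thallium influx and brighter signal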
* marks the source's active call; other numbers are inactive results.

What do the screens show for `NC(=O)CN1C(=O)NC2(CCOc3ccccc32)C1=O` (stereo not drawn)?
KCNQ2 inh: inactive

How did O=C(NCCCN1CCOCC1)c1cc(-c2ccc(Br)cc2)nc2ccccc12 do in these assays?
KCNQ2 inh: -6.8*; KCNQ2 enhance: -6.8

What do the screens show for `Cc1cc(C)nc(SC2CCCCC2NS(=O)(=O)c2ccccc2)n1` (stereo not drawn)?
KCNQ2 inh: inactive; KCNQ2 enhance: 0.33

What do the screens show for `CC(NCc1ccc(OCc2ccc(Cl)cc2)cc1)C(O)c1ccccc1` (stereo not drawn)?
KCNQ2 inh: inactive

How did COc1ccc(-c2cc(C(=O)N3CCCC3)c3ccccc3n2)cc1OC do in these assays?
KCNQ2 inh: inactive; KCNQ2 enhance: 0.4

Results for CCc1cc2c3c([nH]c2cc1S(=O)(=O)N1CCC2(CC1)OCCO2)CCCC3=O ?
KCNQ2 inh: inactive; KCNQ2 enhance: 1.6

Results for O=C(/C=C1\NCC2c3ccccc3CCN2C1=O)c1ccccc1 (stereo not drawn) ?
KCNQ2 inh: inactive

How did CC(C)c1ccc(C(=O)NCCCN2CCOCC2)cc1 do in these assays?
KCNQ2 inh: inactive

Results for O=C(O)c1cc(Nc2cc(Cl)c3nonc3c2[N+](=O)[O-])ccc1O ?
KCNQ2 inh: inactive; KCNQ2 enhance: 0.02

Results for CCOC(=O)CC1C(=O)NCCN1S(=O)(=O)c1cccc(C(F)(F)F)c1 (stereo not drawn) ?
KCNQ2 inh: inactive

What do the screens show for `O=C(Nc1cccc(C(F)(F)F)c1)C1CCN(S(=O)(=O)c2ccc(N3CCCC3=O)cc2)CC1`?
KCNQ2 inh: inactive; KCNQ2 enhance: 0.62

How did O=C(/C=C/c1cccs1)N1CCC2(CC1)Oc1ccc(Cl)cc1C(=O)C21CC(c2cccnc2)=NO1 (stereo not drawn) do in these assays?
KCNQ2 inh: -6.8*; KCNQ2 enhance: -6.8

How did O=C(c1ccc2c(=O)n(Cc3ccc(Cl)cc3)c(=S)[nH]c2c1)N1CCOCC1 do in these assays?
KCNQ2 inh: inactive; KCNQ2 enhance: 2.6

What do the screens show for `COCc1cc(CN2CCN(CCc3ccccc3)C(CCO)C2)ccc1OC` (stereo not drawn)?
KCNQ2 inh: inactive

What do the screens show for `COc1ccc(OCC(O)CNC(=O)/C=C/c2cccc([N+](=O)[O-])c2)cc1` (stereo not drawn)?
KCNQ2 inh: inactive; KCNQ2 enhance: 0.7

Results for CCOC(=O)/C=c1\s/c(=C\c2sccc2C)c(=O)n1CC(=O)NCc1ccc(C)cc1 ?
KCNQ2 inh: inactive; KCNQ2 enhance: 0.53

What do the screens show for `O=C(C1CCCN(CCCc2ccccc2)C1)N1CCCCC1` (stereo not drawn)?
KCNQ2 inh: inactive; KCNQ2 enhance: 0.75

What do the screens show for `CCc1[nH]nc(C(=O)N2CCCC(CCC(=O)N3CCN(c4ccccn4)CC3)C2)c1C` (stereo not drawn)?
KCNQ2 inh: inactive

What do the screens show for `CCCOc1ccc(OCCN2CCCC(C)C2)cc1` (stereo not drawn)?
KCNQ2 inh: inactive; KCNQ2 enhance: 0.03

What do the screens show for `CC(C)(C)c1ccc(S(=O)(=O)N2CCN(c3ncccn3)CC2)cc1`?
KCNQ2 inh: inactive; KCNQ2 enhance: 0.25

How did O=C(NCC(c1ccco1)N1CCc2ccccc2C1)c1ccccc1 (stereo not drawn) do in these assays?
KCNQ2 inh: inactive

Results for CSc1ncccc1C(=O)OCC(=O)c1cccs1 ?
KCNQ2 inh: inactive

What do the screens show for `O=C(CSc1nnnn1-c1ccccc1)NC1CCCc2ccccc21` (stereo not drawn)?
KCNQ2 inh: inactive

What do the screens show for `COc1ccccc1/C=C(/CC(=O)NCc1ccc(F)cc1)c1nc2ccccc2s1`?
KCNQ2 inh: -6.8*; KCNQ2 enhance: -6.8

Results for C=CCOc1c(Br)cc(CNc2ccc(NC(=O)C(C)C)c(OC)c2)cc1OCC ?
KCNQ2 inh: inactive; KCNQ2 enhance: 6.6*

What do the screens show for `Cn1c(SC/C=C/c2ccccc2)nnc1-c1cccs1`?
KCNQ2 inh: inactive

What do the screens show for `CCCCCCCCN1[C@@H](CC(=O)OC)c2cc(F)ccc2S1(=O)=O`?
KCNQ2 inh: -6*; KCNQ2 enhance: -6

What do the screens show for `COc1ccc(/C(C)=N/NC(=O)CNC(=O)c2cccnc2)c(OC)c1`?
KCNQ2 inh: inactive; KCNQ2 enhance: 0.03

How did CCN(CC)S(=O)(=O)c1ccc(N2CCOCC2)c(NC(=O)c2cc(C)cc(C)c2)c1 do in these assays?
KCNQ2 inh: -6.2*; KCNQ2 enhance: -6.2

How did Oc1ccc(-c2nc3ccccn3c2NCc2ccco2)cc1 do in these assays?
KCNQ2 inh: -5.8*; KCNQ2 enhance: -5.8

Results for CC(=O)c1cnc2c(-c3ccccc3)c(C)nn2c1C ?
KCNQ2 inh: inactive

Results for O/N=C(/CCc1ccccc1)c1ccc2c(c1)OCCO2 ?
KCNQ2 inh: -5.9*; KCNQ2 enhance: -5.9

Results for COc1cc([N+](=O)[O-])ccc1NC(=O)NNC(=O)C(C)Oc1ccc(F)cc1F (stereo not drawn) ?
KCNQ2 inh: inactive

Results for O=C(CSCc1ccccc1)N1CCN(c2cccc(C(F)(F)F)c2)CC1 ?
KCNQ2 inh: -6.5*; KCNQ2 enhance: -6.5

How did COc1ccc(Nc2nc(N3CCN(S(C)(=O)=O)CC3)nc3ccccc23)c(OC)c1 do in these assays?
KCNQ2 inh: inactive

Results for O=C(Nc1ccccc1O)C(c1ccccc1)c1ccccc1 ?
KCNQ2 inh: -6.5*; KCNQ2 enhance: -6.5

How did CCOc1cc(C)c(C(C)C)cc1S(=O)(=O)N1CC(C)OC(C)C1 (stereo not drawn) do in these assays?
KCNQ2 inh: inactive; KCNQ2 enhance: 0.1

Results for CN(Cc1ccccc1)C(NC(=O)c1ccccc1)C(Cl)(Cl)Cl (stereo not drawn) ?
KCNQ2 inh: -5.8*; KCNQ2 enhance: -5.8

How did CC(Oc1cccc(Cl)c1)C(=O)Nc1ccccc1C(=O)N1CCCCC1 (stereo not drawn) do in these assays?
KCNQ2 inh: inactive

Results for CCOC(=O)CC1(NC(=O)c2cc(COc3c(F)cccc3F)on2)CCCCC1 ?
KCNQ2 inh: -5.7*; KCNQ2 enhance: -5.7

How did COc1ccc(NC(=O)N(C2CCCCC2)C(C)c2ccco2)c(OC)c1 (stereo not drawn) do in these assays?
KCNQ2 inh: -8.2*; KCNQ2 enhance: -8.2

How did CCC(=O)N(CCC1(c2ccccc2OC)CCOC(C(C)C)C1)Cc1ccco1 (stereo not drawn) do in these assays?
KCNQ2 inh: -5.8*; KCNQ2 enhance: -5.8

How did COc1cccc(-c2nc(CS(=O)(=O)CC(=O)NCc3ccccc3)c(C)o2)c1 do in these assays?
KCNQ2 inh: -5.9*; KCNQ2 enhance: -5.9

How did COCCN(C(=O)c1ccccc1F)c1nnc(-c2ccc(OC)cc2)s1 do in these assays?
KCNQ2 inh: inactive

Results for CN(CC(=O)Nc1ccc(F)c(F)c1F)C(=O)c1ccc(-n2cncn2)c([N+](=O)[O-])c1 ?
KCNQ2 inh: inactive; KCNQ2 enhance: 0.05

What do the screens show for `CC1CCC(C(C)C)C(OC(=O)C[n+]2cc(-c3ccc(Cl)cc3)n3c2CCC3)C1` (stereo not drawn)?
KCNQ2 inh: inactive; KCNQ2 enhance: 0.19

What do the screens show for `CCC(=O)NC(=S)Nc1ccc(NC(=O)COc2ccc(Cl)c(C)c2)cc1`?
KCNQ2 inh: inactive; KCNQ2 enhance: 0.07

How did O=C(NC1CCC(O)CC1)c1cccc2cccnc12 (stereo not drawn) do in these assays?
KCNQ2 inh: inactive

What do the screens show for `CCOC(=O)CSc1cccc2cccnc12`?
KCNQ2 inh: inactive; KCNQ2 enhance: 1.1

How did CCc1nc(SCC(=O)Nc2nnc(CC(C)C)s2)n[nH]1 do in these assays?
KCNQ2 inh: inactive; KCNQ2 enhance: 0.11

Results for CC1CCCN(C(c2cccs2)c2nnnn2Cc2ccccc2)C1 (stereo not drawn) ?
KCNQ2 inh: inactive

How did CCOc1ccc2nc(SCC(=O)N3CCCc4ccccc43)sc2c1 do in these assays?
KCNQ2 inh: inactive

Screens: PubChem, Johns Hopkins Ion Channel Center
